L3MBTL1 block = L3MBTL1 (human) inhibition | Potency, µM (top dose mostly 57.1 µM), inactives show at the highest dose activity, negative = inhibition, most hits filed as inhibitors | actives 0.66% (n = 230,000) | AlphaScreen L3MBTL1–H3K9me1 peptide binding; also: % is scaled to controls: 0 for no effect and ±100 for the full control effect; nearly all actives have a fitted effect of over 60% in size
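AlphaScreen assay: L3MBTL1 (50 nM final) was preincubated 30 min at room temperature with biotinylated H3(1-15)K9me1 peptide (75 nM final), then 30 min with library compounds; streptavidin donor and nickel chelate acceptor beads (10 ug/mL final) added, 30 min dark.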
G9a inh = inhibitors of human histone lysine methyltransferase G9a | Q96KQ7 | G9a H3K9 monomethylation, AlphaScreen, 2 h | Potency, µM (series often up to 102 µM), for the others: at the top dose activity, negative = inhibition, most hits filed as inhibitors | actives 8.8% (n = 350,000) | AID 504332; also: % is scaled to controls: 0 for no effect and ±100 for the full control effect; nearly all actives have a fitted effect of over 75% in size
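AlphaScreen detection with an anti-monomethyl H3K9 antibody quantified product after a 2 h room-temperature reaction containing 500 nM biotinylated H3K9 peptide, 20 µM SAM and 20 nM enzyme, which had been preincubated 15 min with compound.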
BAZ2B inh = inhibitors of human BAZ2B bromodomain | AlphaScreen BAZ2B-H3K14Ac peptide displacement | actives 4.4% (n = 360,000) | Potency, µM (top dose mostly 114 µM), without a hit: at the top dose activity change, negative = inhibition, hits mostly inhibitors | AID 504333 | Q9UIF8; also: % is scaled to controls: 0 for no effect and ±100 for the full control effect; nearly all actives have a fitted effect of over 60% in size
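BAZ2B 50 nM plus b-H3(5-23)K14Ac 50 nM, PBS pH 7.4/0.01% Tween-20, 30 min RT; compound added (max 110 uM), 30 min RT; streptavidin donor/Ni-chelate acceptor beads 10 ug/mL final, 20 min dark; AlphaScreen read.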
Sfp PPTase inh = Sfp phosphopantetheinyl transferase inhibition; Biochemical Sfp PPTase activity, qHTS; Potency, µM, for the others: largest response in the series, negative = inhibition, most hits filed as inhibitors; actives 3.5% (n = 310,000);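 also: the enzyme is Sfp with the accession as filed and its product quenches rhodamine fluorescence; 0% = enzyme reaction without inhibitor and -100% = no enzyme wells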
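After 15 min at room temperature with compound, 15 nM Sfp received 5 uM rhodamine-CoA plus 12.5 uM BHQ-2-ybbR (50 mM Hepes pH 7.6, 10 mM MgCl2). Rate came from the fluorescence difference over 30 min, ex 525/em 598 nm.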
HP1b binding inh = inhibitors of HP1-beta chromodomain binding to methylated histone tails. P83916. AlphaScreen HP1-beta / biotin-H3K9me3 peptide binding. Potency, µM (titrated, usually from 114 µM), without a hit: at the top dose activity change, negative = inhibition, actives largely listed as inhibitors. actives 0.56% (n = 390,000). AID 540317; also: nearly all actives have a fitted effect of over 70% in size
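HP1-beta protein (50 nM final) preincubated 30 min at room temperature with biotinylated H3(1-18)K9me3 peptide (50 nM) in PBS pH 7.4, 0.01% Tween-20, then compound added for 30 min. AlphaScreen streptavidin donor/nickel chelate acceptor beads (10 ug/mL final), 30 min dark, luminescence read.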
JMJD2A Tudor = JMJD2A Tudor domain (human) inhibition; O75164; AlphaScreen JMJD2A-Tudor / H3K4me3 peptide binding; Potency, µM (series often up to 114 µM), for inactives: top-dose activity change, negative = inhibition, usual class: inhibitors; actives 4.4% (n = 390,000); AID 504339; also: % is scaled to controls: 0 for no effect and ±100 for the full control effect; nearly all actives have a fitted effect of over 50% in size
Starred values were filed as active, the others as inactive; ? = inconclusive; / = no result shown; ! = a repeat was not active; [ ] = remark or other dose. A selection: hits, their analogues and other compounds. The true share with any hit is near 12%. Calls follow the shape of the dose curve; as a rule, active = well fitted curve in the direction sought with a large enough effect; inconclusive = small, poorly fitted or top-dose-only effect, or another doubt; inactive = no such curve, though single readings can be large; an effect the other way counts as inactive or inconclusive. Potency is read from the fitted curve at half-maximal effect.

SMILES	L3MBTL1 block	G9a inh	BAZ2B inh	Sfp PPTase inh	HP1b binding inh	JMJD2A Tudor
CC1=CC(C)(C)N2C(=O)C(=O)c3cc(OC(=O)c4ccco4)cc1c32	-14.2%	35.5µM*	35.5µM*	-4.1%	31.6µM*	35.5µM*
CC1CCCCN1CC(=O)Nc1ccc(N2CCCCCC2)cc1 (stereo unspecified)	?	3.16µM*	11.2µM*	44.7µM*	22.4µM*	1.41µM*
COc1ccccc1NC(=O)c1nc(S(=O)(=O)Cc2ccccc2)ncc1Cl	/	17.8µM*	-28.3%	-12.3%	6.5%[57 µM]	-11.1%
CC(CCc1ccccc1)NC(=O)CN1CCOc2ccccc21 (stereo unspecified)	/	/	/	/	39.8%	-33.1%
COc1ccc(OCC(O)CN2CCCC2)cc1 (stereo unspecified)	-11.0%	/	?	-17.2%	-22.3%	79.4µM*
O=C(N=Nc1c(O)[nH]c2ccc(Br)cc12)c1ccccc1-n1cccc1	/	25.1µM*	31.6µM*	-4.9%	?	15.8µM*
COc1ccc(/C=N\NC(=O)c2cc(O)c(O)c(O)c2)cc1CN1CCN(c2ccc(F)cc2)CC1	-26.4%	7.08µM*	35.5µM*	14.1µM*	?	56.2µM*
COC(=O)c1cc(C(=O)Nc2nnc(CC(C)(C)C)s2)cc([N+](=O)[O-])c1	7.8%	44.7µM*	-7.8%	?	?	-27.3%
c1ccc(N/N=C(\Cc2ncc[nH]2)c2ccccc2)cc1	0.0%	2.82µM*	?	-5.7%	?	-27.8%[57.1 µM]
CCc1ccc(-c2c(C)sc(NC(C)=O)c2C(N)=O)cc1	-2.9%	11.2µM*	-7.7%	50.1µM*	-33.7%	?
Cn1c(Cc2ccc3c(c2)OCO3)nnc1SCC(=O)N1CCc2ccccc2C1	0.0%	44.7µM*	9.9%	19.5%	5.6%	-22.4%
COc1ccc2nc(NC(=O)c3ccc(S(=O)(=O)N4CCC(C)CC4)cc3)sc2c1	/	3.8%[59 µM]	0.0%	/	12.7%[57 µM]	-16.2%
O=C(O)c1ccc2c(c1)C(=O)N([C@H](Cc1ccccc1)C(=O)O)C2=O	48.7%	4.5%[12.7 µM]	79.4µM*	-1.6%	/	-27.6%
COc1ccc(-c2nc3ccc(C)cn3c2Nc2ccc3c(c2)OCO3)cc1	/	?	/	/	7.9%	-17.7%
Cc1ccc(-c2cn3nc(N4CCCC(C(=O)NCc5ccc(F)cc5)C4)sc3n2)cc1 (stereo unspecified)	/	-22.6%[59 µM]	-4.2%	/	40.3%	-18.2%
Cc1cc(C)cc(NC(=O)CN2C(=O)c3ccccc3Sc3ccc(C(=O)N4CCCC4)cc32)c1	/	?	-7.9%	/	-22.8%	-19.2%
COc1cc2ncc3c(-c4ccccc4)nn(-c4ccc(C)cc4)c3c2cc1OC	/	4.8%[12.7 µM]	-31.6%	/	1.3%	-30.1%
Cc1ccc(S(=O)(=O)c2nnn(CC(=O)Nc3ccccc3C)c2N)cc1	/	-30.3%[59 µM]	-7.1%	/	17.0%	-21.2%
CS(=O)(=O)c1cccc(-c2nnc(NC(=O)c3ccc4c(c3)OCCO4)o2)c1	/	44.0%[59 µM]	?	/	22.4%[57 µM]	-16.2%
COc1ccccc1OCCCOc1ccc(C)cc1Br	110.5%	264.5%	159.0%	-0.2%	223.1%	115.2%
N#Cc1c(NC(=O)c2cccc(S(=O)(=O)Nc3ccc(C(=O)O)cc3)c2)sc2c1CCCC2	-0.1%	50.1µM*	56.2µM*	2.3%	-6.4%	-35.9%
CCc1cc(-c2n[nH]c(=S)n2-c2ccccc2C)cs1	/	1.78µM*	-7.3%	14.8%	1.1%	35.5µM*
O=C(CN1C2=NCCCN2c2ccccc21)c1ccc(Br)s1	-3.4%	50.1µM*	-33.7%	-19.6%	9.4%	-18.5%
Cc1ccc2sc(NNC(=O)c3cc(=O)c4ccccc4o3)nc2c1C	?	7.08µM*	50.1µM*	8.91µM*	?	56.2µM*
CCn1c(-c2cc(-c3ccccc3)sc2N)n[nH]c1=S	-17.0%	1.12µM*	-19.6%	-25.8%	27.0%	-29.0%
SMILES	L3MBTL1 block	G9a inh	BAZ2B inh	Sfp PPTase inh	HP1b binding inh	JMJD2A Tudor
Cc1ccccc1-c1csc2ncnc(Sc3nnnn3C)c12	/	/	/	/	/	-8.9%
Cc1ccc(C)c(NC(=O)CSc2cn(CC(=O)N3CCCCC3)c3ccccc23)c1	/	-29.4%[59 µM]	-23.1%	/	26.1%	-18.3%
CCCCC[C@H](O)/C=C/[C@H]1OC(O)C[C@H](O)[C@@H]1C/C=C\CCCC(=O)O (stereo partly specified)	/	/	/	-4.3%	/	/
CCOc1ccc(NC(=O)Cn2cc(C(=O)c3ccc(CC)cc3)c(=O)c3cc(OC)c(OC)cc32)cc1	/	-19.2%[59 µM]	-0.9%	/	43.4%	-14.6%
COc1cccc([C@@H]2Oc3ccc(OC)cc3C[C@H]2OC(=O)NS(=O)(=O)c2ccc(C)cc2)c1	/	/	/	-5.2%	/	/
CCOc1cccc(C(=O)Nc2nc3c(s2)CC(C(C)(C)C)CC3)c1 (stereo unspecified)	/	5.6%[59 µM]	?	/	32.4%	-13.6%
Cc1ccc(-n2ncc3c(NC4CCCC4)ncnc32)cc1	/	13.4%[59 µM]	0.2%	/	21.3%	4.0%
O=C(c1ccc2c(c1)N(Cc1ccc(Cl)cc1)C(=O)c1ccccc1S2(=O)=O)N1CCCCCC1	/	-25.3%[59 µM]	-20.1%	/	24.1%	-9.8%
O=C(c1c[nH]c2ccccc12)C(O)C(c1ccccc1)N1CCOCC1 (stereo unspecified)	-9.1%	24.6%[59 µM]	4.8%	26.5%	11.9%	-4.5%
COc1ccc(-n2ncc(C(=O)Nc3ccc(C)cc3Cl)c2C2CCN(C(=O)OC(C)(C)C)CC2)cc1	/	-5.0%[59 µM]	-0.1%[57.1 µM]	/	37.8%	-14.2%
CC(OC(=O)CCc1nc2ccccc2[nH]c1=O)c1ccccc1 (stereo unspecified)	-2.5%	4.8%	-11.3%	-2.5%	0.0%	-24.0%
COc1ccc(CCNC(=O)Nc2ccccc2[N+](=O)[O-])cc1	-6.2%	50.1µM*	-14.9%	18.7%	-15.8%	-32.0%
O=c1oc2c(-c3ccc([N+](=O)[O-])cc3)cc(O)cc2s1	-22.5%	56.2µM*	-25.8%	39.8µM*	?	-31.7%
C=CCOc1ccnc(-c2ccccc2)n1	7.9%	24.8%	21.6%	13.6%	48.3%[57 µM]	49.4%
CCCCOC(=O)c1ccc(NC(=S)NC(=O)c2c(Cl)cnn2C)cc1	1.7%	-1.1%	2.9%	79.4µM*	5.1%	1.3%
Cn1ncc2c(=S)nc(Cl)[nH]c21	/	/	/	/	-35.7%	22.4µM*
O=[N+]([O-])c1ccccc1N/N=C\c1ccccc1F	?	/	?	4.6%	-18.5%	?
CCOc1ccc(Nc2oc(/C=C/c3ccc(OC)c(OC)c3)nc2C#N)cc1	/	-12.1%[59 µM]	-14.4%	/	20.0%	-31.8%

High-throughput results: PubChem BioAssay, National Center for Advancing Translational Sciences (NCATS)
